From the supplement of paper PMC4894684
Counter-ions that a name gives are not always drawn. ± gives the standard deviation of the averaged measurements.

These compounds were tested on Toxoplasma gondii RH (in HFF) (assay: parasite growth relative to the screen mean (all compounds = 100%); higher = less inhibition of parasite growth). Conditions: 5 µM; 72 h; oxygen 21 %.
How it was run: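 RH β-Gal–GFP Toxoplasma at MOI 1:5 was used to infect confluent human foreskin fibroblasts in 96-well plates within 2 h of pin-transferring compounds to 5 µM final. After 72 h at 21% O2, parasite number was determined by CPRG β-Gal assay against standard curves on the same plate. Growth is relative to the screen mean and averaged over two screens, with all compounds = 100%.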

| Structure (SMILES) | parasite growth [%] |
| --- | --- |
| C1CCC2(CC1)CCNCC2 [4,4-Pentamethylenepiperidine hydrochloride] | 107 ± 22 |
| O=C(CCCCCN1C(=O)c2cccc3cccc(c23)C1=O)NO [Scriptaid] | < 0 |
| Oc1cc2c(cc1O)C(c1ccccc1)CNCC2 (stereo not drawn) | 162 ± 47 |
| CN(Cc1cnc2nc(N)nc(N)c2n1)c1ccc(C(=O)N[C@@H](CCC(=O)O)C(=O)O)cc1 [Methotrexate] | 161 ± 27 |
| O=S(=O)(NCCNC/C=C/c1ccc(Br)cc1)c1cccc2cnccc12 [H 89 dihydrochloride] | 26.2 ± 27 |
| O=C1NN(C(=O)Nc2ccc(Br)cc2)[C@@H](c2ccccc2)[C@@H]1c1ccccc1 | 124.5 ± 1.1 |
| CC(C)(C)NC[C@H](O)COc1nsnc1N1CCOCC1 [(S)-Timolol maleate] | 119 ± 1.7 |
| COc1ccc2cc([C@H](C)C(=O)O)ccc2c1 [Naproxen sodium] | 89.9 ± 13 |
| Fc1ccc(C(c2ccc(F)cc2)N2CCN(C/C=C/c3ccccc3)CC2)cc1 [Flunarizine dihydrochloride] | 56.3 ± 12 |
| O=C(Nc1ccccc1)C12CC1C(=NO)c1ccccc1O2 (stereo not drawn) | 77.3 ± 29 |
| NC(=O)CCCCn1ccc(NC(N)=NCC(F)(F)F)n1 | 95.1 ± 10 |
| NS(=O)(=O)c1nn2cc(-c3ccccc3)nc2s1 | 108 ± 28 |
| COc1ccc(OC)c2c(=S)c3ccccc3[nH]c12 | 171 ± 20 |
| CC(C)(Oc1ccc(Cl)cc1)C(=O)O [Clofibric acid] | 127 ± 43 |
| CCCCCS(=O)(=O)CCCCCCCCCCn1c(-c2ccc(O)cc2)c(C)c2cc(O)ccc21 | 132 ± 30 |
| NC(=O)c1cccc(N)c1 [3-Aminobenzamide] | 129 ± 30 |
| O=C(O)c1ccc(C=C2SC(=S)N(c3cccc(C(F)(F)F)c3)C2=O)cc1 | 109 ± 36 |
| CCCCCCCCCCCCCCCC(=O)O[C@H](CC(=O)O)C[N+](C)(C)C (racemic) [(±)-Palmitoylcarnitine chloride] | 108 ± 22 |
| CC1(C)Oc2ccc(C#N)cc2[C@@H](N2CCCC2=O)[C@@H]1O [Levcromakalim] | 158 ± 31 |

| Structure (SMILES) | parasite growth [%] |
| --- | --- |
| CN(C)c1nc(N)c(C(=O)Nc2cccnc2)nc1Cl [ACDPP hydrochloride] | 88.7 ± 3 |
| COc1ccc(CC(=O)NC(/N=C(\NC#N)Nc2cccc3ncccc23)C(C)(C)C)cc1OC (stereo not drawn) | 123 ± 17 |
| CCN1CCC[C@H]1CNC(=O)c1c(O)c(Cl)cc(Cl)c1OC [Raclopride] | 138 ± 25 |
| COc1ccc(NC(=O)c2cc(OCCCN(C)C)nn2Cc2ccccc2)cc1 [CFM 1571 hydrochloride] | 106 ± 4.8 |
| CC(=O)NCCc1c(Cc2ccccc2)[nH]c2ccccc12 [Luzindole] | 75.1 ± 29 |
| CCCc1c(OCC(O)COc2ccc3c(=O)cc(C(=O)O)oc3c2CCC)ccc(C(C)=O)c1O (stereo not drawn) | 96.9 ± 7.1 |
| N#CC(=C(/N)Sc1ccccc1N)/C(C#N)=C(/N)Sc1ccccc1N | 197 ± 14 |
| COc1ccc(-c2nc(-c3ccc(-c4cccc(Cl)c4)o3)[nH]c2-c2ccc(OC)cc2)cc1 [Neurodazine] | 120 ± 28 |
| CN1CCN(C(=O)c2nc3ccc(Cl)cc3[nH]2)CC1 | 133 ± 14 |
| CCCCCCCC/C=C\CCCCCCCC(N)=O [Oleamide] | 74.8 ± 12 |
| COc1c(C)c2c(c(O)c1C/C=C(\C)CCC(=O)O)C(=O)OC2 [Mycophenolic acid] | < 0 |
| Cc1cccc(C)c1OCC(C)N (stereo not drawn) [Mexiletine hydrochloride] | 141.59 ± 0.025 |
| COC(=O)/C=C/c1cccc(N(Cc2ccc(-c3ccc(N(C)C)cc3)cc2)C(=O)C2CCCCC2)c1 [Fexaramine] | 159 ± 7.7 |
| CSc1nc(NC2CCCC2)c([N+](=O)[O-])c(NC2CCCC2)n1 | 35.6 ± 32 |
| CCc1ccc(OCc2ccccc2C(=O)Nc2ccc3nc(C)cc(N)c3c2)cc1 | < 0 |
| CCC1(c2ccccc2)C(=O)NCNC1=O [Primidone] | 113 ± 18 |
| CC(C)[C@H](NS(=O)(=O)c1ccc(-c2ccc(Br)cc2)cc1)C(=O)O | 130 ± 34 |
| CC(=Cc1ccc(C(=O)O)cc1)c1ccc2c(c1)C(C)(C)CCC2(C)C | 120 ± 27 |
| Nc1nc(F)nc2c1ncn2[C@@H]1O[C@H](CO)[C@@H](O)[C@@H]1O [Fludarabine] | 102 ± 10 |
